A number with no mark means an inactive call.

The subject of one assay is Vero E6 infected with SARS-CoV-2. The assay is described as follows: inhibition of SARS-CoV-2 cytopathic effect; higher = more antiviral protection, active = above 15. The following applies: 1 nM; 48 h. On the technique in general: Cytopathic effects are the visible damage that an infection or toxin causes in cultured cells.
As for `CC1(C)[C@@H](O)CC[C@]2(C)[C@H]3C(=O)C=C4[C@@H]5C[C@@](C)(C(=O)O)CC[C@]5(C)CC[C@@]4(C)[C@]3(C)CC[C@@H]12` [enoxolone], the “inhibition of SARS-CoV-2 cytopathic effect” value (“inhibition” for short) was -3.08%. Same read-out and setting: for `C[N+]1(CCCCC[N+]2(C)CCCC2)CCCC1` [pentolinium] the value was 2.83%. On the same count and under the same terms, then `Cc1[nH]c2ccc(Cl)cc2c1C1=CCNCC1`, with 0.44%; and `Cc1cc(C)c(CNC(=O)c2cc(-c3ccc(N4CCN(C)CC4)nc3)cc3c2c(C)cn3C(C)C)c(=O)[nH]1`, with -3.53%; and `O=C(N[C@H]1CN2CCC1CC2)c1ccc2c(c1)OCCO2`, with -2.13%. The same measure, in the same setting: then `CCOC(=O)c1ccc(OC(=O)CCCCCNC(=N)N)cc1` [gabexate], with -0.03%.

Staying with this assay, now noted: 8.33 nM; 48 h.
`O=C(O)c1cccnc1C(=O)O` [quinolinic-acid]: the “inhibition” value was -1.19%. Same read-out and setting: for `CN1C[C@H](CNC(=O)OCc2ccccc2)C[C@@H]2c3cccc4c3c(cn4C)C[C@H]21` [metergoline] the value was -6.82%; for `O=C(Cc1ccc(-c2ccccc2)cc1)Nc1ccccn1` [difenpiramide], 3.03%.

Regarding `CC(C)C(=O)SCCCCC[C@H](NC(=O)OC(C)(C)C)C(=O)NC12CC3CC(CC(C3)C1)C2`, the “inhibition” value is -0.36%.

For `CC(C)N1Cc2cc(S(C)(=O)=O)ccc2N(CCN2CC=C(c3c[nH]c4cc(F)ccc34)CC2)S1(=O)=O`, the “inhibition” value was 5.05%. Still for that read-out and setting: then `NC[C@@H](O)CC(=O)O` [aminohydroxybutyric-acid], with -1.06%; and `O=C(/C=C/c1cccc(S(=O)(=O)Nc2ccccc2)c1)NO` [belinostat], with 0.41%; and `NC(=O)c1cccc(N)c1` [3-amino-benzamide], with -0.97%. Same read-out and setting: for `c1ccc(CCCN2CCN(CCOC(c3ccccc3)c3ccccc3)CC2)cc1` the value was 0.97%; for `O=C(OC(C(F)(F)F)C(F)(F)F)N1CCN(Cc2cccc(Oc3ccccc3)c2)CC1`, 4.7%; for `CN(Cc1ccc(C(C)(C)C)cc1)Cc1cccc2ccccc12` [butenafine], 3.81%. On the same count and under the same terms, then `CC(=O)c1ccc2c(c1)[C@H](NC(=O)c1ccc(F)c(Cl)c1)[C@H](O)C(C)(C)O2` [tonabersat], with -1.2%. Turning to `C[C@@]1(c2cc(-c3cncnc3)c(F)cc2F)CCSC(N)=N1`, the “inhibition” value is -3.4%. On to `c1ccc2[nH]c(-c3cscn3)nc2c1` [tiabendazole], for which the “inhibition” value was 1.24%.

In the case of `CC1(C)C(=O)NC2=C1C(=O)C(=O)c1ccccc12`, the “inhibition” value is -0.49%.

Consider `COC[C@H](NC(=O)c1cnc(C)s1)C(=O)N[C@@H](COC)C(=O)N[C@@H](Cc1ccccc1)C(=O)[C@@]1(C)CO1` [oprozomib], for which the “inhibition” value was 3.66%. Still for that read-out and setting: for `CN(C)C(=O)[C@H](O)[C@H](Cc1ccccc1)NC(=O)c1cc2cc(Cl)ccc2[nH]1` the value was -0.29%; for `CO[C@@H]1[C@H](N(C)C(=O)c2ccccc2)C[C@H]2O[C@]1(C)n1c3ccccc3c3c4c(c5c6ccccc6n2c5c31)C(=O)NC4` [midostaurin], -8.56%; for `NS(=O)(=O)c1cccc2c1c([N+](=O)[O-])cc1nc(O)c(O)nc12`, 2.79%. Still for that read-out and setting: for `CCOC(=O)c1ccc(C#Cc2ccc3c(c2)C(C)(C)CCS3)nc1` [tazarotene] the value was 0.89%; for `Cc1c(Cl)c(C)[n+]([O-])c(Cl)c1-c1noc(-c2cc(O)c(O)c([N+](=O)[O-])c2)n1` [opicapone], 1.95%; for `CC(=O)OCC(=O)[C@@]1(O)CC[C@H]2[C@@H]3CCC4=CC(=O)CC[C@]4(C)[C@@]3(F)[C@@H](O)C[C@@]21C`, -0.43%. Turning to `N[C@@H](C(=O)N[C@@H]1C(=O)N2C(C(=O)O)=C(Cl)CC[C@H]12)c1ccccc1` [loracarbef], the “inhibition” value is 4.02%.

With `Cc1cnc(-c2cnc(NCCNc3ccc(C#N)cn3)nc2-c2ccc(Cl)cc2Cl)[nH]1`, the “inhibition” value is 3.19%.

For `CNCCCOc1cc(F)c(-c2c(Cl)nc3ncnn3c2N[C@@H](C)C(F)(F)F)c(F)c1` [cevipabulin], the “inhibition” value is 1.13%. The same measure, in the same setting: for `CC(=C(CCO)SSCC1CCCO1)N(C=O)Cc1cnc(C)nc1N` (stereo in doubt) [fursultiamine] the value was 0.44%; for `CC(C)(C)[C@]1(O)CCN2C[C@H]3c4ccccc4CCc4cccc(c43)[C@@H]2C1` [butaclamol], 1.31%.

For the origin of these results see the supplement of paper PMC13380429.
